High-throughput results as filed in PubChem BioAssay.
Rows were chosen to be rich in hits. Some 4.9% of all compounds tested hit in one or more screens of this group.
MPTP block = permeability transition pore inhibition | isolated mouse mitochondria, Ca2+ swelling absorbance, 30 min | inhibition, % at 10 µM | 360,000 tested, 1.4% active | AID 602449;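 active = inhibition of 50% or more, scaled per plate between neutral and stimulator controls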;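 also: 0% = DMSO wells given calcium and 100% = 1 mM EGTA wells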
HSF1 activator = increases HSF-1 driven luciferase reporter signal | NIH3T3-HGL HSF-1 luciferase reporter, MG132, 8 h; 100% = twice DMSO control signal | activation, % at 9 µM | 300,000 tested, 1.7% active;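 active = mean replicate activation of at least 50% with a set share of replicates each reaching 50%; inconclusive = only one of those two conditions met; inactive = mean below 50% and too few replicates reaching it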;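 also: 0% = median of the neutral control wells and 100% = twice that signal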
dFosB activator = enhances mouse delta FosB homodimer DNA binding; purified delta FosB, TAMRA-CDK5 oligo fluorescence polarization; percent of positive-control signal above neutral wells; activation, % at 25 µM; 340,000 tested, 0.99% active; AID 493131;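 active = mean activation above about 17%, with every replicate also reaching it, limit read from the data, passing the limit was not always enough; inconclusive = only one of the two conditions met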
Target sequence (P13346 whole entry, looked up): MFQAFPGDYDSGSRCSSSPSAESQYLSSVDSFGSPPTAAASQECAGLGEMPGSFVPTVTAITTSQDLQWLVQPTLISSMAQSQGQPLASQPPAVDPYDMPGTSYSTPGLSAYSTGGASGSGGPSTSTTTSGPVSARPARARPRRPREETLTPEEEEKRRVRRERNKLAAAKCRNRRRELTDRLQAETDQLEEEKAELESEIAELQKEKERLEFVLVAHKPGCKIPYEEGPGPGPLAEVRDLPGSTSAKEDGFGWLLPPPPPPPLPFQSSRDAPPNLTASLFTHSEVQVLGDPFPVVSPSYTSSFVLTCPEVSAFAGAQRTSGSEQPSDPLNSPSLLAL
Platelet DG rel = platelet dense granule release activity | human platelet-rich plasma, SFLLRN dense granule ATP release, luminescence | inhibition, %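 (compounds screened at 7.5 µM in platelet-rich plasma)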 | 300,000 tested, 0.22% active | AID 1663;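 active = mean replicate score, as percent of positive control, at or above 50; inconclusive = mean below 50 but at least one replicate at or above 50; inactive = mean and every replicate below 50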
HSP90 inh = HSP90 refolding inhibition in rabbit reticulocyte lysate. AID 1789. 290,000 tested, 0.91% active. inhibition, % at 5.6 µM. luciferase refolding luminescence, 3 h;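 active = inhibition above the screen-wide mean plus 3 SD, computed separately per campaign, cut at about 16% in these data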;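 also: 0% = DMSO wells and 100% = 60 µM geldanamycin wells; inhibitors lower the luminescence because luciferase stays unfolded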
HSF1 inh = HSF1 inhibition. NIH3T3-HGL HSE-luciferase, MG132-induced, luminescence 8 h; hits give low values. activity change, negative = inhibition, % at 7.5 µM (by protocol). 300,000 tested, 0.77% active. AID 2098;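 active = more than half of replicate wells show activity change below -50%, luminescence cut by over half; inconclusive = some wells, but at most half, below -50%; inactive = no replicate well below -50%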;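 also: luciferase reports HSF-1 transcriptional activity via heat shock element; 0% = median of DMSO wells and -100% = zero luminescence signal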
Rh123 counter = Rhodamine 123 counter-screen of mitochondrial pore hits | AID 624504 | inhibition, % at 10 µM | shares compounds with MPTP block | 5,000 tested, 78% active | isolated mitochondria, membrane potential, Rhodamine 123 fluorescence; in the data active = inhibition above about 22%;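 also: 0% = DMSO vehicle and 100% = positive control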
MPTP swell DR = MPTP inhibition, dose response swelling confirmation; 780 tested, 58% active; shares compounds with MPTP block; isolated mitochondria swelling, absorbance; IC50, µM; in the data active = IC50 below about 20 µM
MPTP counter DR = MPTP inhibitor counter-screen activity, dose response; IC50, µM; isolated mitochondria counterscreen, fluorescence read-out; shares compounds with MPTP block; 780 tested, 49% active; in the data active = IC50 below about 80 µM
Numbers without * were called inactive; i = inactive; ? = inconclusive; . = no result given.

SMILES | MPTP block | HSF1 activator | dFosB activator | Platelet DG rel | HSP90 inh | HSF1 inh | Rh123 counter | others
CCCNC(=O)C1(C)CCN(C(=O)c2cccnc2Oc2ccccc2)C1 (stereo unspecified) | -2 | . | . | . | . | . | .
O=C(NNc1c([N+](=O)[O-])cc(C(F)(F)F)cc1[N+](=O)[O-])c1ccco1 | 46 | -6 | 1 | -10 | -4 | -6 | .
CCOc1ccc(-n2c(C)cc(/C=C3/C(=N)N4C(=NC3=O)SN=C4S(C)(=O)=O)c2C)cc1 | 76* | 2 | -12 | 0 | -3 | -9 | 28*
Cc1cc(N=NC(=O)c2ccccc2O)c2ccccc2c1O | 74* | 77* | -10 | -4 | -1 | 24 | 91*
c1ccc2c(c1)CCN(c1ncnc3c1[nH]c1ccccc13)C2 | 99* | 17 | 1 | -3 | . | 12 | 101*
C/C(N=Nc1nc2ccccc2s1)=N\Nc1ccccc1O | 91* | -38 | -7 | 1 | 4 | -22 | 54*
O=[N+]([O-])c1cc(Cl)ccc1N1CCCC1 | 2 | 10 | 2 | 0 | 0 | -6 | .
O=C(CSC1CC(=O)N(CC(c2ccccc2)c2ccccc2)C1=O)Nc1ccc(Cl)cc1 (stereo unspecified) | 75* | 30 | -7 | 2 | 1 | 8 | 79*
CCN(CC)c1ccc(/C=C2\C(=O)c3ccc(C(=O)O)cc3C2=O)cc1 | 70* | . | -16 | . | 8 | . | -33
CCOC(=O)c1ccc(N2C(=O)c3n[nH]c(C)c3C2c2ccc(OC)cc2OC)cc1 (stereo unspecified) | 8 | 17 | -31 | -5 | 2 | 15 | .
CC(C)(C)c1nnc(NC(=O)Nc2ccc(Cl)cc2)s1 | 58* | 24 | -9 | 9 | 11 | 1 | 86*
NC(=S)NN=C1c2cc(Cl)ccc2-c2c1cc(Cl)cc2[N+](=O)[O-] | 93* | . | -2 | . | . | . | 74*
CCOC(=O)CC1(C)Sc2ccccc2N1S(=O)(=O)c1ccc(C)cc1 (stereo unspecified) | -1 | . | . | . | . | . | .
Cc1nc(Nc2ccc(S(=O)(=O)N3CCCCC3C)cc2)c2nnn(Cc3ccccc3)c2n1 (stereo unspecified) | 68* | 27 | -2 | -1 | 1 | 8 | 14 | MPTP swell DR=i;MPTP counter DR=>80
COc1ccc(-c2csc(NC(=O)CSc3nc(SC)ns3)n2)cc1 | 65* | 71* | 5 | -4 | -7 | 24 | 74*
Cc1noc(C)c1-c1ccc(C(=O)Nc2cccc(NS(C)(=O)=O)c2)c2occc12 | 1 | . | . | . | . | . | .
COc1ccccc1NC(=O)CN1C(=O)COc2ccc(S(=O)(=O)N3CCC(C)CC3)cc21 | 3 | 17 | -19 | -6 | -1 | 9 | .
Cc1cc(/C=C2\SC(=S)N(C)C2=O)c(C)n1-c1ccccc1O | 92* | -47 | 2 | -3 | . | -38 | 67*
COc1ccc(/C=C2/SC(=S)N(c3ccc(S(=O)(=O)Nc4nccs4)cc3)C2=O)cc1 | 89* | 21 | -15 | -3 | -1 | 3 | 64*
O=S(=O)(Nc1ncnc2scc(-c3ccc(F)cc3)c12)c1cc(F)ccc1F | 57* | 3 | -5 | 5 | 3 | -3 | 75*
O=C(NCCCSc1ccccc1)c1cc(Br)ccc1O | 75* | -6 | -16 | -13 | -4 | -7 | 86*
CCC1=NN(C(=O)c2ccc(Br)cc2)C(O)(c2ccccc2)C1 (stereo unspecified) | 61* | 20 | 3 | 7 | -1 | 19 | 75*
Cc1nc(NC(=S)NC(=O)c2ccccc2)sc1C | 2 | 22 | 1 | 7 | -3 | 15 | .
Cc1ccc2c(c1)-c1nc3ccccc3cc1C2=NC1CCCCC1 | 1 | . | -28 | . | 3 | . | .
O=C(Nc1ccc(Cl)c(Cl)c1)c1ccncc1 | -2 | 10 | -8 | . | -2 | 16 | .
SMILES | MPTP block | HSF1 activator | dFosB activator | Platelet DG rel | HSP90 inh | HSF1 inh | Rh123 counter | others
CCCCCCc1cc2cc(S(=O)(=O)c3ccc(Cl)cc3)c(=O)oc2cc1O | 101* | -4 | 6 | -18 | 9 | -8 | 94*
O=C(NC1CCCC1)C1c2ccccc2OCC(=O)N1C1CC1 (stereo unspecified) | -1 | . | . | . | . | . | .
O=C(CSc1ncnc2c1cnn2-c1ccccc1)NC1CCS(=O)(=O)C1 (stereo unspecified) | 0 | . | -7 | . | . | . | .
S=C(Nc1ccc(Cl)c(Cl)c1)N1CCN(c2ccccn2)CC1 | 1 | 12 | ? | 3 | -1 | -1 | .
CC(=O)O[C@]1(C(C)=O)CCC2C3C=C(C)C4=CC(=O)CC[C@]4(C)C3CC[C@@]21C (stereo partly specified) | 0 | -6 | -1 | 0 | -1 | 1 | .
CC1=C([N+](=O)[O-])C(c2cccc(Br)c2)C2=C(N1)c1ccccc1C2=O (stereo unspecified) | 85* | 1 | -7 | 4 | 0 | -11 | 58*
CCCOc1ccc(/C=N/Nc2cccc([N+](=O)[O-])c2)c(O)c1 | 26 | 6 | 1 | 2 | 1 | 17 | .
O=C1CC(c2ccco2)CC2=C1C=Nc1ccccc1N2 (stereo unspecified) | -1 | 11 | -11 | -3 | 1 | 1 | .
CSc1nc(N)nc(SCC(=O)C(C)(C)C)c1C#N | 4 | 11 | -4 | 13 | 3 | 6 | .
CC(C)N1C(=O)S/C(=C/c2ccc(Sc3nc4ccccc4[nH]3)o2)C1=O | 100* | 16 | 2 | 12 | 0 | 5 | 88*
Cc1cccc(CN2CCC(Oc3ccc(C(=O)N4CCCC4)cc3)CC2)n1 | 0 | 3 | -5 | 9 | 1 | -8 | .
Cc1ccc(S(=O)(=O)N2C[C@H]3C(=O)C[C@@H](c4ccccc4F)N(S(=O)(=O)c4ccc(C)cc4)[C@H]3C[C@H]2c2ccccc2)cc1 | 0 | . | . | . | . | . | .
CC(C)OC(=O)c1cc(NC(=S)Nc2ccc([N+](=O)[O-])cc2)cc(C(=O)OC(C)C)c1 | 97* | 8 | -13 | 0 | 3 | 10 | 100*
CCN(CC)CCN(C(=O)CCS(=O)(=O)c1ccccc1)c1nc2cc(OC)c(OC)cc2s1 | -1 | 8 | -5 | 1 | 6 | 1 | .
CCOc1c(OC(C)=O)ccc(/C=C2\N=C(SCC)SC2=O)c1[N+](=O)[O-] | 89* | 16 | -1 | 6 | -3 | -5 | 72*
CSc1ncc(C(=O)Nc2ccccc2)cn1 | -1 | 3 | 2 | -3 | 0 | 5 | .
Cc1ccc(OCC(=O)c2cc(C)n(Cc3cccs3)c2C)c([N+](=O)[O-])n1 | 76* | -31 | -19 | -1 | 2 | ? | 67*
